Test results taken from the supplement of paper PMC9262897, “Low-cost anti-mycobacterial drug discovery using engineered E. coli” (Nature Communications, 2022).
Structures can show the parent of a compound that is named as a salt. ± gives the standard deviation of the averaged measurements.

Legend:
Experiment in all cases: growth (OD600 after 10 h); higher = more growth (less inhibition)
[1] = tested on: E. coli TESEC Alr+ wild-type control; details: compound 0.1 mM; raw OD600 reference: median of DMSO wells 0.241, cell-free background 0.041
Description: (§1)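 TESEC Mtb Alr E. coli, or the Alr+ wild-type control, in 384-well plates with Prestwick library compounds at 0.1 mM and 1% DMSO, across arabinose induction levels of 1E3 to 1E7 nM. Growth is read as OD600 after 10 h at 37 °C in triplicate biological replicates.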

E. coli TESEC Mtb Alr [2] = details: compound 0.1 mM
Description: as §1

E. coli TESEC Mtb Asd = details: compound 0.1 mM
Description: (§2)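 TESEC E. coli strains in which the native enzyme is deleted and replaced by arabinose-inducible Mtb Asd, DapB, CysH or TrpD, each grown in its selective medium. Strains were screened against the Prestwick library at 0.1 mM and 1% DMSO in 384-well format at low and high arabinose induction. Growth is read as OD600 after 10 h in triplicate.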

E. coli TESEC Mtb DapB = details: compound 0.1 mM
Description: as §2

[3] = tested on: E. coli TESEC Alr+ wild-type control; details: compound 0.1 mM; raw OD600 reference: median of DMSO wells 0.49, cell-free background 0.052
Description: (§3)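 TESEC Mtb Alr E. coli (ΔaraC ΔtolC ΔentC Δalr ΔdadX, arabinose-inducible Mtb Alr) or the Alr+ wild-type control strain, grown in defined M9-fructose medium without D-alanine in 96-well plates with Prestwick library compounds at 0.1 mM and 1% DMSO. Low Alr induction is 0.1 µM arabinose and high induction is 10 mM arabinose.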

E. coli TESEC Mtb Alr [4] = details: compound 0.1 mM; remark: listed apart in the source
Description: as §3

[5] = arabinose 1000 nM, raw OD600 reference: median of DMSO wells 0.294, cell-free background 0.041
[6] = arabinose 10000 nM, raw OD600 reference: median of DMSO wells 0.264, cell-free background 0.041
[7] = arabinose 100000 nM, raw OD600 reference: median of DMSO wells 0.201, cell-free background 0.041
[8] = arabinose 1000000 nM, raw OD600 reference: median of DMSO wells 0.193, cell-free background 0.041
[9] = arabinose 10000000 nM, raw OD600 reference: median of DMSO wells 0.146, cell-free background 0.041
[10] = arabinose induction (level): High, raw OD600 reference: median of DMSO wells 0.331, cell-free background 0.041
[11] = arabinose induction (level): Low, raw OD600 reference: median of DMSO wells 0.417, cell-free background 0.041
[12] = arabinose induction (level): High, raw OD600 reference: median of DMSO wells […], cell-free background 0.041
[13] = arabinose induction (level): Low, raw OD600 reference: median of DMSO wells 0.227, cell-free background 0.041
[14] = arabinose 100 nM, raw OD600 reference: median of DMSO wells 0.413, cell-free background 0.052
[15] = arabinose 10000000 nM, raw OD600 reference: median of DMSO wells […], cell-free background 0.052

| SMILES | growth [1] | growth (E. coli TESEC Mtb Alr [2]; [5]) | growth (E. coli TESEC Mtb Alr [2]; [6]) | growth (E. coli TESEC Mtb Alr [2]; [7]) | growth (E. coli TESEC Mtb Alr [2]; [8]) | growth (E. coli TESEC Mtb Alr [2]; [9]) | growth (E. coli TESEC Mtb Asd; [10]) | growth (E. coli TESEC Mtb Asd; [11]) | growth (E. coli TESEC Mtb DapB; [12]) | growth (E. coli TESEC Mtb DapB; [13]) | growth [3] | growth (E. coli TESEC Mtb Alr [4]; [14]) | growth (E. coli TESEC Mtb Alr [4]; [15]) |
| --- | --- | --- | --- | --- | --- | --- | --- | --- | --- | --- | --- | --- | --- |
| C#C[C@]1(O)CC[C@H]2[C@@H]3CCC4=CCCC[C@@H]4[C@H]3CC[C@@]21C [Lynestrenol] | 0.237 ± 0.0046 | 0.297 ± 0.0055 | 0.266 ± 0.015 | 0.18 ± 0.033 | 0.164 ± 0.0081 | 0.15 ± 0.0066 | 0.312 ± 0.033 | 0.387 ± 0.039 | 0.174 ± 0.0039 | 0.198 ± 0.027 | 0.451 ± 0.013 | 0.394 ± 0.0051 | 0.289 ± 0.0077 |
| CC[C@H]1OC(=O)C[C@@H](O)[C@H](C)[C@@H](O[C@@H]2O[C@H](C)[C@@H](O[C@H]3C[C@@](C)(O)[C@@H](O)[C@H](C)O3)[C@H](N(C)C)[C@H]2O)[C@@H](CC=O)C[C@@H](C)C(=O)/C=C/C(C)=C/[C@@H]1CO[C@@H]1O[C@H](C)[C@@H](O)[C@@H](OC)[C@H]1OC [Tylosin] | 0.04133 ± 5.8e-05 | 0.0588 ± 0.0023 | 0.0397 ± 0.00017 | 0.0503 ± 0.0012 | 0.03953 ± 0.00032 | 0.0429 ± 0.0013 | 0.0667 ± 0.004 | 0.0597 ± 0.0035 | 0.0739 ± 0.0012 | 0.0754 ± 0.0056 | 0.0591 ± 0.00044 | 0.249 ± 0.12 | 0.0521 ± 0.00046 |
| CC1(C)S[C@@H]2[C@H](NC(=O)[C@H](N)c3ccccc3)C(=O)N2[C@H]1C(=O)O [Ampicillin trihydrate] | 0.235 ± 0.0072 | 0.279 ± 0.011 | 0.253 ± 0.013 | 0.189 ± 0.024 | 0.1927 ± 0.0013 | 0.145 ± 0.0022 | 0.388 ± 0.056 | 0.394 ± 0.066 | 0.205 ± 0.013 | 0.256 ± 0.051 | 0.479 ± 0.038 | 0.4271 ± 0.0036 | 0.338 ± 0.0045 |
| CCn1cc(C(=O)O)c(=O)c2cnc(N3CCCC3)nc21 [Piromidic acid] | 0.228 ± 0.0041 | 0.314 ± 0.026 | 0.267 ± 0.0056 | 0.161 ± 0.019 | 0.182 ± 0.0092 | 0.145 ± 0.0049 | 0.288 ± 0.037 | 0.432 ± 0.015 | 0.208 ± 0.016 | 0.239 ± 0.025 | 0.144 ± 0.003 | 0.12 ± 0.021 | 0.105 ± 0.015 |
| CN1CCN(CCCN2c3ccccc3Sc3ccc(C(F)(F)F)cc32)CC1 [Trifluoperazine dihydrochloride] | 0.0402 | 0.03983 ± 0.00032 | 0.03903 ± 0.00012 | 0.04003 ± 5.8e-05 | 0.03933 ± 5.8e-05 | 0.0403 ± 0.0001 | 0.0513 ± 0.00026 | 0.054 ± 0.0007 | 0.04873 ± 0.00025 | 0.171 ± 0.11 | 0.04767 ± 0.00035 | 0.26 ± 0.19 | 0.0509 ± 0.00026 |
| CSc1ccc2c(c1)C(N1CCN(C)CC1)Cc1ccccc1S2 (configuration not stated) [Methiothepin maleate] | 0.0405 ± 0.00044 | 0.0412 ± 0.0021 | 0.0394 ± 0.00042 | 0.04073 ± 0.00025 | 0.03917 ± 5.8e-05 | 0.0411 ± 0.0013 | 0.0562 ± 0.0036 | 0.0503 ± 0.0057 | 0.0514 ± 0.00083 | 0.0485 ± 0.00094 | 0.04833 ± 0.00021 | 0.293 ± 0.21 | 0.0516 ± 0.00053 |
| COc1ccc(C(Cl)=C(c2ccc(OC)cc2)c2ccc(OC)cc2)cc1 [Chlorotrianisene] | 0.242 ± 0.0055 | 0.306 ± 0.018 | 0.2565 ± 0.0023 | 0.189 ± 0.013 | 0.208 ± 0.013 | 0.168 ± 0.049 | 0.281 ± 0.037 | 0.264 ± 0.019 | 0.232 ± 0.016 | 0.267 ± 0.0015 | 0.469 ± 0.025 | 0.443 ± 0.02 | 0.407 ± 0.019 |
| COc1cc2ncnc(Nc3ccc(F)c(Cl)c3)c2cc1OCCCN1CCOCC1 [Gefitinib] | 0.206 ± 0.013 | 0.294 ± 0.019 | 0.24 ± 0.0039 | 0.198 ± 0.017 | 0.161 ± 0.0089 | 0.162 ± 0.0061 | 0.261 ± 0.026 | 0.454 ± 0.038 | 0.207 ± 0.012 | 0.246 ± 0.0095 | 0.496 ± 0.03 | 0.284 ± 0.2 | 0.0533 ± 0.0025 |
| C=CC(N)CCC(=O)O (configuration not stated) [Vigabatrin] | 0.239 ± 0.005 | 0.279 ± 0.014 | 0.278 ± 0.0034 | 0.213 ± 0.013 | 0.191 ± 0.0036 | 0.148 ± 0.0044 | 0.313 ± 0.06 | 0.389 ± 0.089 | 0.174 ± 0.0095 | 0.192 ± 0.014 | 0.586 ± 0.13 | 0.411 ± 0.014 | 0.361 ± 0.046 |
| COc1c2occc2c(OC)c2c(=O)cc(C)oc12 [Khellin] | 0.206 ± 0.0044 | 0.2539 ± 0.0022 | 0.245 ± 0.0065 | 0.189 ± 0.0037 | 0.149 ± 0.0057 | 0.1439 ± 0.00044 | 0.317 ± 0.081 | 0.35 ± 0.016 | 0.182 ± 0.0039 | 0.253 ± 0.1 | 0.418 ± 0.038 | 0.3963 ± 0.0035 | 0.306 ± 0.032 |
| O=C1NCN(c2ccccc2)C12CCN(CCCC(c1ccc(F)cc1)c1ccc(F)cc1)CC2 [Fluspirilen] | 0.0416 ± 0.0009 | 0.044 ± 0.0032 | 0.0402 ± 0.00092 | 0.0775 ± 0.0044 | 0.0438 ± 0.0018 | 0.0681 ± 0.0024 | 0.0816 ± 0.034 | 0.0703 ± 0.0098 | 0.167 ± 0.014 | 0.19 ± 0.021 | 0.055 ± 0.0016 | 0.0516 ± 0.00059 | 0.0605 ± 0.008 |
| Cc1ccc(Cl)c(Nc2ccccc2C(=O)O)c1Cl [Meclofenamic acid sodium salt monohydrate] | 0.0491 ± 0.00067 | 0.0555 ± 0.0013 | 0.0424 ± 0.00044 | 0.0566 ± 0.00087 | 0.04353 ± 0.00038 | 0.0628 ± 0.001 | 0.0702 ± 0.014 | 0.0796 ± 0.0032 | 0.118 ± 0.021 | 0.123 ± 0.016 | 0.139 ± 0.011 | 0.0708 ± 0.027 | 0.0591 ± 0.0032 |
| COc1cc(OC)c(C(=O)CCCN2CCCC2)c(OC)c1 [Buflomedil hydrochloride] | 0.238 ± 0.0082 | 0.296 ± 0.0094 | 0.269 ± 0.0091 | 0.201 ± 0.04 | 0.189 ± 0.0075 | 0.146 ± 0.0076 | 0.274 ± 0.033 | 0.335 ± 0.064 | 0.166 ± 0.041 | 0.188 ± 0.01 | 0.642 ± 0.053 | 0.407 ± 0.0067 | 0.345 ± 0.0037 |
| CC(C)Cn1cnc2c(N)nc3ccccc3c21 [Imiquimod] | 0.224 ± 0.017 | 0.282 ± 0.0092 | 0.282 ± 0.01 | 0.165 ± 0.012 | 0.178 ± 0.014 | 0.158 ± 0.01 | 0.209 ± 0.026 | 0.392 ± 0.024 | 0.21 ± 0.011 | 0.261 ± 0.045 | 0.574 ± 0.048 | 0.411 ± 0.0054 | 0.301 ± 0.015 |
